Inconclusive results are not listed. Where a call stands in place of a potency, no number is given. A number with no mark means an inactive call. The source made the active and inactive calls. Calls follow the shape of the full dose curve.

The assay can be described thus: qHTS assay to identify small molecule agonists of the progesterone receptor (PR) signaling pathway - cell viability counter screen (AID 1346799). Also: nearly all actives have a fitted effect of over 45% in size. The note with it: PR-UAS-bla HEK293T viability, CellTiter-Glo luminescence, 16 h; series mostly up to 92.4 µM. An excerpt:
National Center for Advancing Translational Sciences [NCATS]
NIH Chemical Genomics Center [NCGC]
U.S. Environmental Protection Agency [EPA]
National Institutes of Environmental Health Sciences [NIEHS]
National Toxicology Program [NTP]
U.S. Food and Drug Administration [FDA]
Progesterone receptor (PR), a nuclear hormone receptor, plays an important role in development, metabolic homeostasis and reproduction. It is activated by the steroid hormone progesterone. Endocrine disrupting chemicals (EDCs) and their interactions with steroid hormone receptors like PR causes disruption of normal endocrine function. To identify the compounds that stimulate PR signaling, a PR-UAS-bla GripTite cell line i.e. PR-UAS-bla HEK293T (Invitrogen, Carlsbad, CA, USA) containing a beta-lactamase reporter gene under the control of an UAS response element was used to screen Tox21 10K compound library. The cytotoxicity of the Tox21 compound library against the PR-bla cell line was tested in parallel by measuring the cell viability using CellTiter-Glo assay in the same wells.
Tox21 Assay Protocol Summary:
PR-UAS-bla HEK293T cells were dispensed at 3,000 cells/5 uL of assay medium containing 2% charcoal stripped FBS per well into black wall/clear-bottom 1536-well plates using a Multidrop Combi (ThermoFisher Scientific, Waltham, MA) dispenser. After the assay plates were incubated at a 37C and 5% CO2 for 6 hr, 23 nL of compounds dissolved in DMSO, positive controls or DMSO only was transferred to the assay plate by a Pintool station (Kalypsys, San Diego, CA). The plates were incubated at 37C and 5% CO2 for 16 hr. Then 1 uL of LiveBLAzer B/G FRET substrate was added using a Flying Reagent Dispenser (FRD, Aurora Discovery, San Diego, CA), the plates were incubated at room temperature for 2 hours, and fluorescence intensity was measured by an Envision plate reader (PerkinElmer, Shelton, CT). For cell viability readout that measures cytotoxicity, 4 uL/well of CellTiter-Glo reagent was added into the assay plates using a FRD. After 30 min incubation at room temperature, the luminescence intensity in the plates was measured using a ViewLux (PerkinElmer) plate reader.
On to `O=C(O)Cc1cn(-c2ccccc2)nc1-c1ccc(Cl)cc1`, for which the Potency result was “inactive”.

For `CCC(C)NC(N)=O` (stereo not given), the Potency entry is “inactive”.

As for `CCCC/C=C/C=C\C=O`, the Potency result was “inactive”.

As for `CCc1ccc(C=O)cc1`, the Potency entry is “inactive”.

Consider `NCCN1CCOCC1`, for which the Potency entry is “inactive”.

Turning to `NNc1nnc(NN)c2ccccc12`, the Potency entry was “inactive”.

On to `CCOc1cc(NC(C)=O)ccc1C(=O)OC`, for which the Potency entry was “inactive”.

Turning to `CC(=C(CCOC(=O)C(C)C)SSC(CCOC(=O)C(C)C)=C(C)N(C=O)Cc1cnc(C)nc1N)N(C=O)Cc1cnc(C)nc1N`, the Potency entry was “inactive”.

For the molecule `Cc1ccc2c(c1)OCC(=O)CO2`, the Potency entry was “inactive”.

`CCCCCCOC(=O)CC`: the Potency entry is “inactive”.

As for `C[C@H](CCC(=O)O)[C@H]1CC[C@H]2[C@@H]3C(=O)C[C@@H]4CC(=O)CC[C@]4(C)[C@H]3CC(=O)[C@]12C`, the Potency result is “inactive”.

With `Cc1ccc2ccc(Cl)cc2n1`, the Potency result was “inactive”.

For the molecule `O=C(O)c1ccc(Cl)cc1Cl`, the Potency result is “inactive”.

For the molecule `CCOc1cc([N+](=O)[O-])c(OCC)cc1N1CCOCC1`, the Potency entry was “inactive”.

With `O=C(O)c1cc(Cl)cc([N+](=O)[O-])c1Cl`, the Potency result is “inactive”.

For the molecule `CC(=O)NCCCCCC(=O)O`, the Potency result is “inactive”.

Consider `NS(=O)(=O)c1cc2c(cc1Cl)CN(C1CCCCC1)C2=O`, for which the Potency result was “inactive”.

As to `CN1CCN(CC(=O)N2c3ccccc3C(=O)Nc3cccnc32)CC1`, the activity change, negative = cytotoxicity was -2.12% [at 8.39 µM].

On to `BrCc1cccc(Oc2ccccc2)c1`, for which the Potency result was “inactive”.

For the molecule `O=C1c2ccccc2C(=O)N1CCl`, the Potency result was “inactive”.

As for `CCN(CC)CC(=O)Nc1c(C)cccc1C`, the Potency entry is “inactive”.

As to `C[C@@H](O)[C@H]1C(=O)N2C(C(=O)O)=C(SCCN=CN)C[C@H]12`, the Potency entry was “inactive”.

`COc1ccc(-c2cc(=O)c3c(O)cc(O[C@@H]4O[C@H](CO[C@@H]5O[C@@H](C)[C@H](O)[C@@H](O)[C@H]5O)[C@@H](O)[C@H](O)[C@H]4O)cc3o2)cc1O`: the Potency entry was “inactive”.

Regarding `O=C1CCCC(=O)O1`, the Potency entry was “inactive”.

On to `CCCOC(OCCC)OCCC`, for which the Potency result is “inactive”.

Turning to `O=C(c1ccc(O)cc1)c1ccc(O)c(O)c1O`, the Potency entry was “inactive”.

For `CCCCCCCCCC(C)=O`, the Potency result is “inactive”.

Consider `CCC(C)(CCC(C)C)C(=O)O` (stereo not given), for which the Potency result is “inactive”.

For `Brc1ccc(-c2ccccc2)cc1`, the Potency result is “inactive”.

As to `O=C1O[C@@H]2[C@@H](O)[C@H](O)O[C@@H]2[C@H]1O`, the Potency result is “inactive”.

As to `C[Si](C)(C)C`, the Potency entry is “inactive”.

For `CCCCC(CC)COCCO` (stereo not given), the Potency entry was “inactive”.

For `COc1cc2c(cc1OC)[C@@H]1CC(=O)[C@@H](CC(C)C)CN1CC2`, the Potency result was “inactive”.

Take `CCCCOCCOC(=O)COc1nc(Cl)c(Cl)cc1Cl`: the Potency entry is “inactive”.

Consider `CC(C)NCC(O)COc1cccc2[nH]ccc12` (stereo not given), for which the Potency result is “inactive”.

`CCCCN`: the Potency entry is “inactive”.

As to `C=Cc1ccccn1`, the Potency result was “inactive”.

On to `Oc1cn2c(n1)Nc1ccc(Cl)c(Cl)c1C2`, for which the activity change, negative = cytotoxicity was 10.9% [at 19 µM].

With `O=C1c2ccccc2C(=O)c2cc(S(=O)(=O)O)ccc21`, the Potency result was “inactive”.

For the molecule `Cc1ccsc1/C=C/C1=NCCCN1C`, the Potency result is “inactive”.

Values taken from PubChem BioAssay (Tox21).
